Seven sequences from the supplement of paper PMC6555819 can be followed below.

What all share (experiment): PBM binding z-score (relative to random genomic background probes); higher = stronger binding; sequences stand for … in GC…GCGATTGACAGCGTAGAATGAAGG
The subject of assay [1] is RARb homodimer (NR concentration 270 nM). An outline of the steps: (§1)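 Antibodies against each partner of ligand-free nuclear receptor dimers (one per run) detected binding on custom Agilent 4×180K protein-binding microarrays after 1 h incubation. The double-stranded probes had 34-nt variable regions carrying direct-repeat seeds, single-nucleotide variants, half-site ablations and random human genomic background sequences. Binding z-scores, from regression-normalized fluorescence, use the random background probes as reference.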

Assay [2] relates to RARg:RXRa (NR concentration 270 nM, RXRa partner concentration 90 nM). The essentials:
as §1

The test system of assay [3] is RARg homodimer (NR concentration 270 nM). An outline of the steps: as §1
Assay [4] deals with RXRa DBDmut IVT, anti-RXR (DBD mutation: RXRa K156A/R161A, NR concentration 90 nM). The essentials:
as §1

For assay [5], the system named is RXRa homodimer (NR concentration 180 nM). An outline of the steps: as §1
For assay [6], the system named is THRa:RXRa (NR concentration 90 nM, RXRa partner concentration 90 nM). The essentials: as §1
Assay [7] deals with THRa homodimer (NR concentration 90 nM). An outline of the steps: as §1
Assay [8] has as its system VDR homodimer (NR concentration 270 nM). The essentials: as §1

Regarding GCGACTGGGGCATCAGCAGGTTAACATAACTTAA, the PBM binding z-score in assay [1] was 1.03; in assay [2], 1.09; in assay [3], 0.785; in assay [4], -0.118; in assay [5], 0.5; in assay [6] it was 1.04. Moreover, the PBM binding z-score in assay [7] is -0.291; in assay [8] it was -0.312.
Take CAAACTAGGTCACCGGAAGGTCAAACTCCGCATG: the PBM binding z-score was found to be 5.43 in assay [1]; 8.28 in assay [2]; 7.24 in assay [3]; 2.46 in assay [4]; 6.33 in assay [5]; 4.6 in assay [6]. Also, the PBM binding z-score worked out at 3.44 in assay [7] and 4.04 in assay [8].
For the sequence ACAGACAGATGATGAAGGTAACTCAGGCTATCAT, the PBM binding z-score in assay [1] is 0.176; in assay [2], 0.199; in assay [3], 0.513; in assay [4] it was -0.152; in assay [5], 0.225; in assay [6], 0.742. Also, the PBM binding z-score in assay [7] is 0.192; in assay [8], 0.335.
Take TAGCCTAGGTCATGCGGGCCAGTCTAGTGTCGGC: the PBM binding z-score was 2.8 in assay [1]; 3.86 in assay [2]; 4.19 in assay [3]; 0.255 in assay [4]; 2.42 in assay [5]; 2.75 in assay [6]. Further, the PBM binding z-score in assay [7] turned out to be 0.583; in assay [8], 0.569.
As to ATCTCTAGGTAAGGATAGTTCAGTGAATGCAAAT, the PBM binding z-score in assay [1] was 1.05; in assay [2], 0.45; in assay [3], 0.907; in assay [4], 0.233; in assay [5], -0.127; in assay [6], 1.21. The PBM binding z-score turned out to be 0.86 in assay [7] and 0.73 in assay [8].
ATCTCTAGGTAAAGATAGTTAAGTGAATGCAAAT: the PBM binding z-score in assay [1] is -0.639; in assay [2] it was 0.108; in assay [3] it was 0.448; in assay [4], -0.348; in assay [5], -0.199; in assay [6] it was 0.104. Besides, the PBM binding z-score in assay [7] was -0.211; in assay [8], -0.177.
TCATATATGTAAATGCTAGGTGAAAGTCCGATCT: the PBM binding z-score in assay [1] came to 0.368; in assay [2] it was 0.1; in assay [3] it was 0.244; in assay [4], 1.18; in assay [5], 0.654; in assay [6], 1.01. In addition, the PBM binding z-score in assay [7] is 0.597; in assay [8], -0.0734.
